Data taken from PubChem BioAssay (NCATS).
“And” between values parts separate entries of the source, which are not always exact repeats. Equal values may be shown once. Inconclusive results are not listed. The source made the active and inactive calls. Calls come from the whole dose curve; as a rule, active = well fitted inhibition curve with a large enough effect; inconclusive = small, poorly fitted or top-dose-only effect; inactive = flat fitted curve, though single readings scatter.

Tests used:
JCK = experiment: qHTS profiling for inhibitors of Plasmodium falciparum proliferation (AID 504749); note: potency is the fitted concentration of half-maximal effect; conditions: P. falciparum in erythrocytes, SYBR Green DNA, 72 h; series mostly up to 28.7 µM
In short: (§1)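 Infected RBCs, 0.3% parasitemia/2.5% Hct final; cpd 72 h, 37 C, 5% CO2; lysis buffer with saponin/triton/SYBR Green I, o/n RT dark; FI 485/535; norm. to artemisinin (0.29 uM) and DMSO.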

N140 = experiment: as above; conditions: P. falciparum in erythrocytes, SYBR Green DNA, 72 h; series mostly up to 28.7 µM
In short: as §1

P93_24 = experiment: as above; conditions: P. falciparum in erythrocytes, SYBR Green DNA, 72 h; series mostly up to 28.7 µM
In short: as §1

P94_40 = experiment: as above; conditions: P. falciparum in erythrocytes, SYBR Green DNA, 72 h; series mostly up to 28.7 µM
In short: as §1

PC15 = experiment: as above; conditions: P. falciparum in erythrocytes, SYBR Green DNA, 72 h; series mostly up to 28.7 µM
In short: as §1

PC26 = experiment: as above; conditions: P. falciparum in erythrocytes, SYBR Green DNA, 72 h; series mostly up to 28.7 µM
In short: as §1

PC49 = experiment: as above; conditions: P. falciparum in erythrocytes, SYBR Green DNA, 72 h; series mostly up to 28.7 µM
In short: as §1

SC27B = experiment: as above; conditions: P. falciparum in erythrocytes, SYBR Green DNA, 72 h; series mostly up to 28.7 µM
In short: as §1

TAB109 = experiment: as above; conditions: P. falciparum in erythrocytes, SYBR Green DNA, 72 h; series mostly up to 28.7 µM
In short: as §1

TAB113 = experiment: as above; conditions: P. falciparum in erythrocytes, SYBR Green DNA, 72 h; series mostly up to 28.7 µM
In short: as §1

TAB165 = experiment: as above; conditions: P. falciparum in erythrocytes, SYBR Green DNA, 72 h; series mostly up to 28.7 µM
In short: as §1

CRL-7250 = normal cell line; experiment: Cytotoxic Profiling of Annotated Libraries Using Quantitative High-Throughput Screening (AID 1296008); conditions: Five cell lines viability, CellTiter-Glo ATP luminescence, 48-72 h; max response: stronger effect = lower value; note: potency is the fitted concentration of half-maximal effect; for max response: % is set by controls: 0 for no effect and ±100 for the full control effect
In short: (§2)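 Cytotoxicity was measured as CellTiter-Glo ATP luminescence, read after 10 min at room temperature. Compound treatment of the cells lasted 48 or 72 hr at 37 degrees Celsius in a qHTS format.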

HEK293 = experiment: as above; conditions: Five cell lines viability, CellTiter-Glo ATP luminescence, 48-72 h; max response: stronger effect = lower value
In short: as §2

HaCat [1] = experiment: as above; conditions: Five cell lines viability, CellTiter-Glo ATP luminescence, 48-72 h; max response: stronger effect = lower value
In short: as §2

KB-3-1 = experiment: as above; conditions: Five cell lines viability, CellTiter-Glo ATP luminescence, 48-72 h; max response: stronger effect = lower value
In short: as §2

NIH3T3 = experiment: as above; conditions: Five cell lines viability, CellTiter-Glo ATP luminescence, 48-72 h; max response: stronger effect = lower value
In short: as §2

HEK293T = experiment: qHTS assay to identify novel small-molecules to repurpose for Merkel cell carcinoma treatment (AID 1296009); conditions: MCC and control cell lines, CellTiter-Glo viability, 72 h; at 44.8 µM (top of the series) unless noted
In short: (§3)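 72 hr, 37 degree celsius; NPC 8-pt / MIPE 11-pt dose response; compound pinned in DMSO; CellTiter-Glo, 10 min RT, luminescence; normalized to no-cell and DMSO controls.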

HACAT [2] = experiment: as above; conditions: MCC and control cell lines, CellTiter-Glo viability, 72 h; at 44.8 µM (top of the series) unless noted
In short: as §3

PAD = experiment: qHTS profiling for inhibitors of Plasmodium falciparum proliferation (AID 504749); note: potency is the fitted concentration of half-maximal effect; conditions: P. falciparum in erythrocytes, SYBR Green DNA, 72 h; series mostly up to 28.7 µM
In short: as §1

W2 = experiment: as above; conditions: P. falciparum in erythrocytes, SYBR Green DNA, 72 h; series mostly up to 28.7 µM
In short: as §1
Note: nearly all actives have a fitted effect of over 60% in size.

OCc1ccccc1O
inactive: Potency (JCK) | Potency (N140) | Potency (P93_24) | Potency (P94_40) | Potency (PC15) | Potency (PC26) | Potency (PC49) | Potency (SC27B) | Potency (TAB109) | Potency (TAB113) | Potency (TAB165) | max response (CRL-7250) 2.81% | outcome (HEK293) | max response (HaCat [1]) -18.5% | max response (KB-3-1) -3.85% | max response (NIH3T3) 3.42% | outcome (HEK293T)

NC[C@H]1O[C@H](O[C@H]2[C@H](O)[C@@H](O[C@H]3O[C@H](CO)[C@@H](O)[C@H](N)[C@H]3O)[C@H](N)C[C@@H]2N)[C@H](N)[C@@H](O)[C@@H]1O
inactive: max response (CRL-7250) -9.82% | max response (HEK293) -0.173% | outcome (HaCat [1]) | max response (NIH3T3) 1.61% | outcome (HACAT [2]) inactive [at 17.4 µM]

Oc1ccc(O)cc1
inactive: Potency (JCK) | Potency (PAD) | Potency (PC15) | Potency (PC49) | Potency (SC27B) | Potency (TAB109) | outcome (CRL-7250) | max response (HEK293) -16.2% | outcome (HaCat [1]) | max response (NIH3T3) -10.8% | outcome (HACAT [2])
active: Potency (W2) 12 µM

CCCCC(CC)CN=C(N)NC(N)=NCCCCCCN=C(N)NC(N)=NCC(CC)CCCC (stereo not given)
active: Potency (JCK) 3.98 µM | Potency (N140) 1 µM | Potency (P93_24) 1.78 µM | Potency (P94_40) 1.26 µM | Potency (PAD) 0.891 µM | Potency (PC15) 2.82 µM | Potency (PC26) 1.51 µM | Potency (PC49) 2.24 µM | Potency (SC27B) 2 µM | Potency (TAB109) 1.12 µM | Potency (TAB113) 1.78 µM | Potency (TAB165) 1.26 µM | Potency (W2) 1.07 µM | Potency (CRL-7250) 7.5 µM | Potency (HEK293) 2.99 µM | Potency (HaCat [1]) 6.68 µM

Oc1cc(O)c2c(c1)O[C@H](c1ccc(O)c(O)c1)[C@H](O)C2
inactive: max response (CRL-7250) -5.79% | outcome (HEK293) | max response (HaCat [1]) 4.8% | max response (KB-3-1) -0.959% | max response (NIH3T3) -0.255% | outcome (HEK293T)

COCc1c(C(C)C)nc(C(C)C)c(/C=C/[C@@H](O)C[C@@H](O)CC(=O)O)c1-c1ccc(F)cc1
active: Potency (CRL-7250) 0.0596 µM | Potency (HEK293) 0.531 µM | Potency (HaCat [1]) 0.841 µM | Potency (KB-3-1) 1.84 µM | Potency (NIH3T3) 2.37 µM
inactive: Potency (JCK) | Potency (N140) | Potency (P93_24) | Potency (P94_40) | Potency (PAD) | Potency (PC15) | Potency (PC26) | Potency (PC49) | Potency (TAB109) | Potency (TAB113) | Potency (TAB165)

CCCC(=O)O[C@]1(C(=O)CO)CC[C@H]2[C@@H]3CCC4=CC(=O)CC[C@]4(C)[C@H]3[C@@H](O)C[C@@]21C
inactive: max response (CRL-7250) -24.4% | outcome (HEK293) | max response (HaCat [1]) -4.75% | max response (KB-3-1) 1.39% | max response (NIH3T3) -4.28% | outcome (HEK293T)

Cc1ccccc1C(=O)Nc1ccc(C(=O)N2CCCC(N(C)C)c3ccccc32)cc1 (stereo not given)
active: Potency (CRL-7250) 23.7 µM | Potency (HEK293) 3.35 µM and 5.8 µM | Potency (KB-3-1) 7.31 µM | Potency (NIH3T3) 9.44 µM

C=CCc1ccc(O)c(OC)c1
inactive: Potency (JCK) | Potency (N140) | Potency (P94_40) | Potency (PAD) | Potency (PC15) | Potency (PC26) | Potency (PC49) | Potency (SC27B) | Potency (TAB109) | Potency (TAB113) | Potency (TAB165) | Potency (W2) | outcome (CRL-7250) | outcome (HEK293) | max response (HaCat [1]) -0.0642% | max response (KB-3-1) 3.55% | max response (NIH3T3) 3.27% | outcome (HEK293T)

CN(C)C(=S)SC(=S)N(C)C
inactive: max response (KB-3-1) 31.5%
active: Potency (N140) 11.2 µM | Potency (P93_24) 8.91 µM | Potency (P94_40) 11.2 µM | Potency (PAD) 5.01 µM | Potency (TAB113) 11.2 µM | Potency (TAB165) 11.2 µM | Potency (W2) 9.53 µM | Potency (CRL-7250) 8.41 µM | Potency (HEK293) 5.96 µM | Potency (NIH3T3) 2.66 µM

O=c1ccc2ccccc2o1
inactive: Potency (JCK) | Potency (N140) | Potency (P93_24) | Potency (P94_40) | Potency (PAD) | Potency (PC15) | Potency (PC26) | Potency (PC49) | Potency (SC27B) | Potency (TAB109) | Potency (TAB113) | Potency (TAB165) | Potency (W2) | outcome (CRL-7250) | outcome (HEK293) | max response (HaCat [1]) -0.31% | max response (KB-3-1) -9.75% | outcome (NIH3T3) | outcome (HEK293T)

CCOc1ccc2nc3cc(N)ccc3c(N)c2c1
active: Potency (JCK) 10 µM | Potency (N140) 10 µM | Potency (P93_24) 3.55 µM | Potency (P94_40) 5.62 µM | Potency (PAD) 7.08 µM | Potency (PC15) 10 µM | Potency (PC49) 7.94 µM | Potency (SC27B) 7.94 µM | Potency (TAB109) 3.98 µM | Potency (TAB113) 4.47 µM | Potency (TAB165) 10 µM | Potency (W2) 3.38 µM | Potency (CRL-7250) 11.9 µM
inactive: max response (HaCat [1]) -2.56% | max response (KB-3-1) -2.82%
